CHO-K1 Ca PAM – nonselective activator or artifact in parental CHO-K1 calcium assay | activation, % at 3 µM | 0.02% of 360,000 active | ATP EC20, Fluo-8 calcium fluorescence; 0% at ATP EC20, 100% at ATP max | AID 602247;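 active = activation above the run cutoff, the mean activation of all test compounds plus 3 SD, cut at about 40% in these data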;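 note: peak over basal fluorescence ratio in a 140 s read after ATP addition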
CHRM1 antagonist – antagonists of human M1 muscarinic receptor; P11229; CHO-K1 hM1, Fluo-8 calcium fluorescence, ACh EC80 antagonist; inhibition, % at 3 µM; 1.3% of 360,000 active; AID 588852;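 active = percent inhibition above its own plate's cutoff, namely the mean of that plate's compound wells plus 3 SD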;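 note: peak over basal fluorescence ratio during 140 s after agonist addition; 0% = ACh EC80 plus DMSO and 100% = DMSO alone without agonist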
Target sequence (P11229 whole entry, looked up): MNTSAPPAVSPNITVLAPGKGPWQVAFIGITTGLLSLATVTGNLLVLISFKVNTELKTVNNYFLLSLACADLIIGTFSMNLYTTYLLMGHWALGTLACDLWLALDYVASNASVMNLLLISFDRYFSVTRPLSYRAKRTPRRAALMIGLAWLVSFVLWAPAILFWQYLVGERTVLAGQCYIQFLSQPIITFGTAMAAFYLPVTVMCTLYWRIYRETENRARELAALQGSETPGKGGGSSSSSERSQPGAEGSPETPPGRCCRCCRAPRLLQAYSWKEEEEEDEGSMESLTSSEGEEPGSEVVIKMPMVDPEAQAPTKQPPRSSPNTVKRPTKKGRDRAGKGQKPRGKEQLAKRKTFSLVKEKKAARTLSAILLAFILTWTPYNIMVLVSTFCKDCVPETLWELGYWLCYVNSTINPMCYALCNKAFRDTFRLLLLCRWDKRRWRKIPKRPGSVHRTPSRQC
CHRM1 agonist – human M1 muscarinic receptor agonism; CHO-K1 hM1, Fluo-8 calcium fluorescence, agonist mode; 0% DMSO, 100% acetylcholine EC100; activation, % at 3 µM; 0.33% of 360,000 active;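 active = activation above the run's mean compound activation plus 3 SD, cut at about 16% in these data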;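 note: peak over basal fluorescence ratio within a 140 s kinetic read after compound addition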
CHRM1 PAM – positive allosteric modulators of human M1 muscarinic receptor | activation, % at 3 µM | 0.088% of 360,000 active | AID 588819 | CHO-K1 hM1, Fluo-8 calcium fluorescence, ACh EC20; 0% = ACh EC20, 100% = maximal ACh | P11229; in the data active = activation above about 19%, passing the limit was not always enough
M1 ag parental – nonselective activator or artifact in parental CHO-K1 cells; Fluo-8 calcium fluorescence; scaled to maximal ATP response, vehicle zero; 0.48% of 360,000 active; activation, % at 3 µM; in the data active = activation above about 15%;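 note: untransfected CHO-K1 host cells lacking M1 receptor as counterscreen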
CHO-K1 Ca antag – M1 antagonist counterscreen hit in parental CHO-K1 cells; ATP-induced calcium, Fluo-8 fluorescence; inhibition, % at 3 µM; 0.6% of 360,000 active; AID 602250;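 active = inhibition above a per-plate cutoff, the plate's mean sample inhibition plus 3 SD, cut at about 24% in these data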;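 note: 0% = DMSO plus EC80 ATP and 100% = DMSO alone without ATP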
* marks the source's active call; other numbers are inactive results. Compounds with a hit are over-represented: about 2.3% of the library has one in this group of screens.

SMILES	CHO-K1 Ca PAM	CHRM1 antagonist	CHRM1 agonist	CHRM1 PAM	M1 ag parental	CHO-K1 Ca antag
O=C(NC1CC2CCCC(C1)N2Cc1ccccc1)c1cccc(F)c1 (stereo not given)	-8	49*	-9	-25	0	-10
COc1ccc(C(=O)NC2CCCc3c2cnn3-c2ccc(C)c(C)c2)c(OC)c1OC (stereo not given)	9	-13	-2	2	2	1
Cc1ccc(C(C)(C)C)c(OCCN2CCCC2)c1	16	67*	-10	-24	1	-1
O=NN1CCN(c2ccncc2S(=O)(=O)N2CCCCC2)CC1	19	-9	-1	9	1	-6
C=CCn1c(SCC(=O)N(C)C2CCS(=O)(=O)C2)nnc1-c1ccccc1 (stereo not given)	8	4	4	0	0	-4
COc1cccc(C(NC(C)=O)c2nc(-c3ccc(F)cc3OC)cs2)c1 (stereo not given)	11	4	-3	-6	0	-5
CC(C)(C)C(=O)Nc1ccc(-c2cc3cc(Cl)ccc3o2)cc1	23	-11	-2	8	1	-14
Cc1ccc(C(C)C)c(OCCCN(C)Cc2ccccc2)c1	30	59*	-8	-26	2	-14
OC(CN1CCOCC1)CN(c1ccccc1)c1ccccc1 (stereo not given)	1	-1	-8	0	0	-6
COc1ccc(NS(=O)(=O)c2ccc3c(c2)OCCO3)cc1OC	-2	26*	2	-13	14	36*
CN(C)Cc1ccccc1Cc1ccccc1	2	1	-7	2	0	-5
O=C(NC(NC(=S)Nc1ccc(Cl)cc1)C(Cl)(Cl)Cl)c1ccco1 (stereo not given)	7	7	-1	-8	8	4
CC(OC(=O)/C(C#N)=C/c1ccc(N(C)C)cc1)C(=O)N(C)Cc1ccccc1 (stereo not given)	-5	30*	15	-17	14	8
CC(=O)c1ccc(S(=O)(=O)N2CCN(CC(=O)Nc3ccccc3C(=O)NC3CC3)CC2)cc1	-17	37*	0	-16	3	13
COCC1CCN(C(=O)c2cc(COc3ccc(F)cc3Cl)on2)C1 (stereo not given)	7	-14	-5	1	1	-16
Cc1ccc(OCCN2C(=O)C(=O)c3cc(C)ccc32)cc1	11	-2	0	1	2	-4
Cc1ccc2nc3n(c(=O)c2c1)CCCCC3	8	19*	-8	-19	0	-5
CCC(=O)N1CCc2cc(S(=O)(=O)CCC(=O)Nc3ccc(F)c(F)c3)ccc21	-8	11	-2	-4	0	35*
O=S(=O)(c1ccc(NCc2ccccc2)cc1)N1CCOCC1	-26	24	-2	-8	1	25*
c1ccc(-c2cc(CSc3nc4ccccc4[nH]3)on2)cc1	4	21*	4	-19	10	17
O=C(Cc1ccccc1Cl)c1ccccc1	-9	-14	2	32*	0	-11
c1cc2c(cc1Nc1nc(-c3ccc4c(c3)OCO4)cs1)OCCO2	-1	-3	0	8	0	26*
Cc1cc(=O)[nH]c(NN=C2CCCCC2C)n1 (stereo not given)	-1	-11	-3	8	0	11
CC(=O)NC(C)c1ccc(C(=O)CSc2nnc(C3CC3)n2C2CC2)cc1 (stereo not given)	2	-13	-4	15	0	-14
CCC(C)N(CCNC(=O)c1ccc2c(c1)NC(=O)c1ccccc1S2)C1CCCCC1 (stereo not given)	9	56*	-3	-23	7	-9
SMILES	CHO-K1 Ca PAM	CHRM1 antagonist	CHRM1 agonist	CHRM1 PAM	M1 ag parental	CHO-K1 Ca antag
Cn1cc(S(=O)(=O)N2CCc3ccccc32)cc1C(=O)NC(C)(C)C	-13	32*	4	-15	6	26*
O=C(C1=NN[C@@H]2C(=O)N(Cc3ccccc3)C(=O)[C@H]12)c1ccc([N+](=O)[O-])cc1	22	-2	0	3	23*	-7
O=S(=O)(c1ccc(Cl)cc1)N1CCN(C2CCN(Cc3ccccc3)CC2)CC1	-6	37*	-4	-18	0	9
N#CC1=C(N)OC2=C(CC/C2=C\c2ccccc2)C1c1ccccc1 (stereo not given)	2	31*	18*	-10	21*	26*
Cc1ccccc1Nc1nc(N)nc(CSc2nc3ccccc3c(=O)n2CCCO)n1	19	-15	1	-2	4	-26
CCCS(=O)(=O)NC(=O)C1(C)CCCN(C(=O)c2ccc(SC(F)(F)F)cc2)C1 (stereo not given)	25	-19	-2	14	1	-10
CC(C1=C(CCN(C)C)Cc2ccccc21)c1ccccn1 (stereo not given)	5	77*	-8	-30	0	-12
CCn1c2c(c(=N)c3c1CCC3)CCCC2	22	-15	-7	2	1	-7
CCOC(=O)C1[C@H]2C(=O)N(C(C)c3ccc(OC)cc3)C[C@]23C=C[C@H]1O3 (stereo not given in full)	28	69*	-9	-21	1	-9
CCOC(=O)c1sc(-c2ccc(F)cc2)cc1N	2	1	-7	2	-1	-8
O=C(O)c1sccc1Oc1ccc(NS(=O)(=O)c2cccc(F)c2)cc1	-6	-5	-3	12	0	4
Clc1ccc(OCCN2CCCCC2)cc1Cl	12	29*	-12	-17	1	-15
CCOC(=O)[C@H]1[C@H]2COc3cc(OC)ccc3[C@@H]2N2C(=O)N(c3cccc(F)c3)C(=O)[C@@]12C	7	3	-9	1	-1	-6
CCOc1ccc(NC(=O)[C@H](Cc2ccccc2)NC(=O)C2CCNCC2)cc1	2	1	0	-1	0	-1
COc1ccccc1CNC(=O)/C=C/c1ccc(S(=O)(=O)N2CCOCC2)cc1	8	-4	-2	7	1	-8
CC(=O)N1CCc2[nH]c3ccccc3c2C1	-4	4	-1	9	-1	14
CCOC(=O)CN1c2ccccc2NC(=O)CC1C (stereo not given)	43*	-14	-4	12	1	-29

High-throughput results (PubChem BioAssay)
